Shown are actives, neighbours in structure and some others; about 7.1% of the full set was active somewhere.
SW480 rereplic = inducers of DNA re-replication in SW480 colon cancer cells; hit rate 1.8% among 340,000; Potency, µM (titrated, usually from 46.1 µM), inactives show at the highest dose re-replication activation, hits mostly activators; AID 624297; SW480 DNA re-replication, Hoechst DNA content imaging, 48 h; note: potency is the fitted concentration of half-maximal effect; % of control where 0% means no effect; nearly all actives have a fitted effect of over 55% in size
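Cells (250 per well) received 23 nL compound or DMSO by pin tool and were kept 48 hr at 37 C, 5% CO2. Nuclei were then stained with Hoechst for 40 min and scanned for DNA content.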
ATXN2 expr inh = ATXN2 expression inhibition; Potency, µM (titrated, usually from 57 µM), without a hit: at the highest dose activity change, negative = inhibition, actives largely listed as inhibitors; hit rate 0.72% among 360,000; HEK-293 ATXN2-luciferase reporter, luminescence, 24 h; AID 1745845; note: potency is the fitted concentration of half-maximal effect; % is set by controls: 0 for no effect and ±100 for the full control effect; nearly all actives have a fitted effect of over 55% in size
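qHTS (up to 57 uM final) was run with 24 h compound exposure of reporter cells at 37 °C. Each well was multiplexed: SteadyGlo luminescence measured ATXN2-luciferase expression after a fluorogenic Gly-Phe-AFC viability readout (25 uM final).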
MCF10A rereplic = DNA re-replication induction in MCF 10a cells; MCF 10A DNA re-replication, Hoechst nuclear intensity, 48 h; Potency, µM (titrated, usually from 46.1 µM), for inactives: top-dose activity, positive = re-replication, usual class: activators; hit rate 2.9% among 350,000; note: potency is the fitted concentration of half-maximal effect; % of control where 0% means no effect; nearly all actives have a fitted effect of over 50% in size
ATXN viability = viability counter-screen for ATXN expression inhibitors. S2 cells (HEK-293 line with an ATXN2-luciferase reporter) viability, CellTiter-Fluor protease fluorescence, 24 h. Potency, µM (titrated, usually from 56.7 µM), actives largely listed as cytotoxic. hit rate 0.49% among 400,000. AID 651635; note: potency is the fitted concentration of half-maximal effect; nearly all actives have a fitted effect of over 40% in size
IL1B secr inh = inflammasome signaling inhibition, IL-1 beta readout. AID 743279. activity change, % at 57.5 µM. hit rate 4.7% among 360,000. THP-1 LPS/ATP IL-1B secretion, AlphaLISA, 16 h; active compounds read low; in the data active = activity change below about -50%; inconclusive = mostly about -30% to -49%; note: % is set by controls: 0 for no effect and ±100 for the full control effect
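THP-1 cells pretreated 1 hr with compounds (up to 57.5 uM final), then stimulated with LPS (250 ng/mL final) plus ATP (1.25 mM final); secreted IL-1B measured by AlphaLISA after 16 hr, decreased signal indicating inhibition.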
PINK1 expr mod = modulators of PINK1 expression; PINK1 immunofluorescence, high-content cytometry, 24 h; Potency, µM (highest dose often 76.6 µM), for inactives: top-dose activation (PINK1 increase), most hits filed as activators; hit rate 0.2% among 410,000; AID 624263; active = well fitted activation curve with a large enough effect; inconclusive = small, poorly fitted or top-dose-only effect; cell line not stated here; note: potency is the fitted concentration of half-maximal effect; % of control where 0% means no effect; nearly all actives have a fitted effect of over 65% in size
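A stable cell line was treated with compounds at 5 concentrations for 24 hours, with CCCP as control. PINK1 levels and mitochondrial localization were measured by immunofluorescence with mitochondrial, cell and nuclear markers after fixation, read by laser-scanning cytometry.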
An asterisk follows results filed as active; i = inactive; ? = inconclusive; . = no result shown; [ ] = another dose, or the depositor's remark. Unless noted, calls come from the whole dose curve; as a rule, active = well fitted curve in the direction sought with a large enough effect; inconclusive = small, poorly fitted or top-dose-only effect, or another doubt; inactive = no such curve, though single readings can be large; an effect the other way counts as inactive or inconclusive.

SMILES | SW480 rereplic | ATXN2 expr inh | MCF10A rereplic | ATXN viability | IL1B secr inh | PINK1 expr mod
COc1cc(NC(=O)c2ccc(Cl)cc2)c(OC)cc1NC(=O)CN1CCCCC1 | ? | 40.5% | ? | i | -83.9* | 0.6%
O=C(Nc1ccc(C(=O)N2CCN(c3cccc(Cl)c3)CC2)cc1)c1nsc2ccccc12 | . | 59.1% | . | i | . | 0.7%
COc1ccc(CCN(C(=O)c2snc(C(N)=O)c2N)C(C(=O)NCC2CCCO2)c2ccc(F)cc2)cc1OC (centres undefined) | -13.5% | -11.8% | 8.1% | i | 2.4 | 1.1%
COc1ccc(C2=C(C)C(N3CCC(C(=O)NCc4ccco4)CC3)=NS2(=O)=O)cc1 | . | 2.1% | . | i | . | 3.1%
COc1cccc2sc(N(Cc3cccnc3)C(=O)C3CCCCC3)nc12 | . | . | . | . | . | 7.6%
Cc1ccc(OCC(=O)N(C)CC(=O)Nc2ccc(F)c(F)c2F)cc1 | ? | 0.7% | 1.5% | i | -64.8* | -1.3%
COc1ccc(NC(=O)NC2CCCc3ccccc32)c(OC)c1 (centres undefined) | 5.2% | -20.4% | 3.5% | i | -18.1 | 6.9%
Cc1cccc(OCC(=O)Nc2ccc3c(c2)nc(CCN2CCN(c4ccccn4)CC2)n3C)c1 | ? | 14.1µM* | 6.7% | ? | ? | 0.1%
O=C1NCC(Nc2ccc(Br)cc2)C(=O)N1 (centres undefined) | -9.9% | 3.4% | -13.6% | i | -1.6 | 3.7%
CCc1ccc(C(C(=O)NCc2ccc(OC)cc2)N(CCOC)C(=O)Cc2cccs2)cc1 (centres undefined) | 18.8% | -5.5% | -15.8% | i | -54.9* | .
Cc1c(NS(=O)(=O)c2ccc3c(c2)OCCO3)cccc1-c1nc2cccnc2s1 | 0.1% | -16.2% | 1.2% | i | -5.7 | 2.0%
CCCOc1ccc(C(=O)Nc2ccc(Cl)c(-c3nc4ncccc4o3)c2)cc1 | . | -3.4% | . | i | . | 7.1%
Cc1cc(C)c2c(CCl)cc(=O)oc2c1 | 3.66µM* | 41.6% | 5.17µM* | ? | . | 0.2%
COc1ccccc1/C=C/C(=O)Nc1ccc2c(c1)OCCO2 | 16.4µM* | 64.8% | 13µM* | i | -58.1* | 4.6%
OCCN1CCN(Cc2ccc3c(c2)CN(Cc2cccc4ncccc24)CCO3)CC1 | . | . | . | ? | . | -0.5%
CCCC(=O)N1CCN(c2ccc(NC(=O)c3ccc(Br)o3)cc2)CC1 | -2.1% | 13.5% | -0.3% | i | ? | -0.4%
Cc1ccccc1Nc1nc(NCc2ccco2)c2ccccc2n1 | ? | ? | ? | ? | -102.1* | -1.6%
C[C@@H](Nc1nc(Cl)nc2nc[nH]c12)c1ccccc1 | . | . | . | . | . | 0.7%
CC(C)(C)C1CCC(CN2CCC(CN3C(=O)C(=O)NC[C@@H]3Cc3ccccc3)CC2)CC1 (some centres undefined) | ? | -1.9% | -5.8% | i | -56.4* | 2.6%
CC(C)OCCCn1c(=O)c2ccccc2n2c(CCC(=O)NC3CCN(Cc4ccccc4)CC3)nnc12 | 1.2% | -10.0% | 0.2% | i | -51.3* | 0.1%
Cc1cc(Sc2nnc(N)s2)c2ccccc2n1 | -0.4% | ? | ? | 25.1µM* | -112.6* | -4.2%
COc1ccc(-c2c(C#N)c(N)nc3c2CCC3)cc1 | 20.6µM* | . | 2.91µM* | . | 8.2 | -1.0%
O=[N+]([O-])c1cc(C(F)(F)F)cc([N+](=O)[O-])c1NCCNC(=S)Nc1cccc(F)c1 | 0.6% | ? | -2.1% | ? | -52.9* | ?
COc1ccccc1N1CCN(/N=C(\C)c2ccccc2O)CC1 | 0.6% | . | -0.2% | i | 5.4 | 1.5%
O=C1CC(c2cccc(O)c2)Oc2ccccc21 (centres undefined) | 1.1% | 38.8% | 16.2% | i | -82.6* | 7.8%
SMILES | SW480 rereplic | ATXN2 expr inh | MCF10A rereplic | ATXN viability | IL1B secr inh | PINK1 expr mod
CC(C)C[C@H]1CN([C@@H](Cc2ccccc2)CN2CCC[C@H]2CN2C(=O)C(=O)NC[C@@H]2Cc2ccc(O)cc2)C(=O)C(=O)N1CC1CCCCC1 | . | -9.0% | . | ? | -94.1* | -0.3%
Cc1ccccc1CS(=O)(=O)c1ccc(C(=O)N2CCC(C)CC2)cc1[N+](=O)[O-] | -6.3% | . | 2.1% | i | -17.9 | 1.3%
CC(=O)Nc1c(-c2ccccc2)c2cc(Br)ccc2[nH]c1=O | 4.6% | -27.5% | 0.731µM* | ? | -28.5 | 2.9%
CCCOCCOC(=O)c1[nH]c2c(c1C)C(=O)CC(c1cc(OC)ccc1OC)C2 (centres undefined) | 3.66µM* | -18.9% | ? | ? | -72.0* | 7.1%
CCC(=O)N1CCc2cc(S(=O)(=O)CCC(=O)NCc3ccccc3Cl)ccc21 | . | 2.3% | . | i | . | 6.5%
Fc1cccc(NC(=S)NCc2ccc(Cl)cc2)c1 | -32.8% | -0.4% | 22.8% | i | -15.2 | 3.1%
CC1Cc2ccccc2N1C(=O)COC(=O)c1ccc(Cl)c(S(=O)(=O)N2CCOCC2)c1 (centres undefined) | 4.5% | -14.1% | 15.4% | i | -4.9 | 0.0%
COc1ccc(N2CCN(S(=O)(=O)c3ccc(C4CCCCC4)cc3)CC2)cc1 | . | 10.2% | . | i | . | 0.4%
COc1ccccc1-c1ccnc(-n2ncc(C(=O)N(C)CCc3ccccn3)c2C)n1 | . | . | . | i | . | -0.5%
O=C1O[C@H]2[C@H](O)[C@@H]1OC(O)[C@H]2O (some centres undefined) | . | . | . | i | . | .
C=C1CC(COc2ccc3c(C)c(Cl)c(=O)oc3c2)(c2ccccc2)OC1=O (centres undefined) | ? | ? | 4.61µM* | . | -99.9* | -6.5%
Fc1ccc2c(c1)C(c1ccncc1)=NNC(c1ccccc1)=N2 | -3.2% | 4.4% | -4.1% | i | -4.0 | -0.8%
N/C(=N\N=C/c1ccc(F)cc1)N/N=C\c1ccc(F)cc1 | 4.0% | . | ? | ? | -20.9 | -1.3%
O=C(Nc1nccs1)c1cn(-c2ccccc2)nc1-c1ccccc1 | 23.3% | -4.6% | 7.7% | i | -62.5* | 3.5%
Cc1ccc(-n2c(SCC(=O)NCc3ccc(F)cc3)nc3c([nH]c4ccccc43)c2=O)cc1 | . | 6.9% | . | i | . | -3.7%
N#C/C(=C/c1ccccc1)C(=O)NCc1ccccc1 | 7.9% | -1.1% | ? | i | -77.3* | 6.2%
COc1cccc(CNC(=O)C2CCCN(S(C)(=O)=O)C2)c1 (centres undefined) | 1.6% | 4.3% | 20.6µM* | i | 5.2 | -0.1%[38.3 µM]
COc1ccc(C(=O)O/N=C(\N)c2ccc(OC)c(OC)c2)c(OC)c1 | 1.0% | . | 18.9% | i | -54.2* | 1.2%
COc1ccc(-c2c(C#N)c(SCC(=O)c3cc4ccccc4oc3=O)nc(C)c2C(=O)Nc2ccccc2)cc1 | 20.6µM* | -8.8% | 5.17µM* | ? | 26.4 | ?
